Results filed as inconclusive are left out. The source made the active and inactive calls. Calls follow the shape of the dose curve; as a rule, active = well fitted cell-killing curve with a large enough effect; inconclusive = small, poorly fitted or top-dose-only effect; inactive = no such curve, though single readings can be large or run the other way.
Test: Quantitative High-Throughput drug screen in 47 multiple myeloma cell lines against the NCATS MIPE library collection: NCIH929_DSMZ cell viability assay (AID 1918978); also: nearly all actives have a fitted effect of over 35% in size
Conditions: NCI-H929 myeloma viability, CellTiter-Glo ATP, 48 h; series mostly up to 45.8 µM
From the text: PI: Beverly A. Mock Ph.D.
Laboratory of Cancer Biology and Genetics,
Center for Cancer Research, National Cancer Institute,
National Institute of Health, Bethesda, Maryland
Drug resistance and disease progression are common in multiple myeloma (MM) patients, underscoring the need for new therapeutic combinations. […] We hypothesized that effective combinations would reduce MYC expression and enhance p16 activity. […] These preclinical data identify potentially useful drug combinations for evaluation in drug-resistant MM and reveal potential mechanisms of combined drug sensitivity.
Described herein is the primary MIPE qHTS used to cherrypick compounds. Validated compounds were then further tested for potential synergistic activiy.
[1] Peat TJ, Gaikwad SM, Dubois W, Gyabaah-Kessie N, Zhang S, Gorjifard S, Phyo Z, Andres M, Hughitt VK, Simpson RM, Miller MA, Girvin AT, Taylor A, Williams D, D'Antonio N, Zhang Y, Rajagopalan A, Flietner E, Wilson K, Zhang X, Shinn P, Klumpp-Thomas C, McKnight C, Itkin Z, Chen L, Kazandijian D, Zhang J, Michalowski AM, Simmons JK, Keats J, Thomas CJ, Mock BA. Drug combinations identified by high-throughput screening promote cell cycle transition and upregulate Smad pathways in myeloma. Cancer Lett. 2023 Aug 1;568:216284. doi: 10.1016/j.canlet.2023.216284. Epub 2023 Jun 24. PMID: 37356470; PMCID: PMC10408729.
SEQUENCE No. (e.g., 1, 2, 3, etc.); […] (e.g., Cells, Incubation, Reagent, etc.); VALUE and DESCRIPTION.
1; Cells; 5 uL; white, solid bottom 1536-well Greiner assay plate.
2; Compounds; 23 nL; Kalypsis pin tool (Wako USA) equipped with a 1536-well pin head to transfer to the assay plates.
3; Incubation; 48 hours; 37C incubation.
4; Reagent;5uL; CellTiter Glo (Promega).
5; Detector; 425V; Luminescence; Viewlux PerkinElmer.
NOTES (numbers refer to Sequence numbers above)
1. The cell-based screening methods employed in this study were like those previously published. Briefly, the corresponding myeloma cell lines were screened in 1,536-well plates with 500 cells, 5-uL per well for inhibition of cell viability (assessed by measuring ATP levels with CellTiterGlo).
2. NCATS MIPE 4.0 library of approved and investigational drugs were added using the Kalypsis pin tool. Wells treated with DMSO only for 100% viability and media only for 0% viability were used as controls.
3. The assay plates were covered and incubated for 48 hours in a 37C, 5% CO2 incubator with controlled humidity.
4. After 48 hours, CellTilter-GloTM luminescent substrate mix (Promega) reagent was added to the assay plate and plates we incubated for 5 min at room temperature.
5. Signal was measured as median relative luminescence units on a ViewLux (PerkinElmer) multiplate reader.
[1] Heske CM, Davis MI, Baumgart JT, Wilson K, Gormally MV, Chen L, Zhang X, Ceribelli M, Duveau DY, Guha R, Ferrer M, Arnaldez FI, Ji J, Tran HL, Zhang Y, Mendoza A, Helman LJ, Thomas CJ. Matrix Screen Identifies Synergistic Combination of PARP Inhibitors and Nicotinamide Phosphoribosyltransferase (NAMPT) Inhibitors in Ewing Sarcoma. Clin Cancer Res. 2017 Dec 1;23(23):7301-7311. doi: 10.1158/1078-0432.CCR-17-1121. Epub 2017 Sep 12. PMID: 28899971; PMCID: PMC6636827.
Potency is read from the fitted curve at half-maximal effect.

Row | Structure (SMILES) | Potency
1 | O=C(c1cncc(Br)c1)N1CCC(N2CCCC2)CC1 | inactive
2 | Cc1c(C)n(Cc2ccc(-c3ccccc3C(=O)O)cc2)c2ccc(C(=O)N[C@@H](C)c3ccc([N+](=O)[O-])cc3)cc12 | 26400 nM (active)
3 | NC(=O)Nc1cc(-c2cccc(F)c2)sc1C(=O)N[C@H]1CCCNC1 | 2640 nM (active)
4 | CNC(=O)c1ccc(-c2cnc3ncc(Cc4ccc5ncccc5c4)n3n2)cc1F | inactive
5 | C=CC(=O)Nc1cc2c(Nc3ccc(F)c(Cl)c3)ncnc2cc1OCCCN1CCOCC1 | 2640 nM (active)
6 | Cc1cnc(-c2cnc(NCCNc3ccc(C#N)cn3)nc2-c2ccc(Cl)cc2Cl)[nH]1 | 10500 nM (active)
7 | O=C1CCC[C@@H]2[C@H]3CCC[N+]4([O-])CCC[C@@H](CN12)[C@@H]34 (stereo not given in full) | inactive
8 | O=C(NC1CCNCC1)c1[nH]ncc1NC(=O)c1c(Cl)cccc1Cl | 418 nM (active)
9 | Cc1nc(N)ncc1-c1nc(N2CCOCC2)c2sc(C(C)(C)O)cc2n1 | 52.6 nM (active)
10 | COc1cc2c(Oc3ccc(NC(=O)C4(C(=O)Nc5ccc(F)cc5)CC4)cc3F)ccnc2cc1OCCCN1CCOCC1 | 2960 nM (active)
11 | COC(=O)c1ccc2c(C(=Nc3ccc(N(C)C(=O)CN4CCN(C)CC4)cc3)c3ccccc3)c(O)[nH]c2c1 | 5900 nM (active)
12 | O=C(O)CCCc1c[nH]c2ccccc12 | inactive
13 | CC(=O)Nc1nc(C)c(-c2ccc(Cl)c(S(=O)(=O)NCCO)c2)s1 | 833 nM (active)
14 | CC1(O)CC(c2nc(-c3ccc4ccc(-c5ccccc5)nc4c3)c3c(N)nccn23)C1 (stereo not given) | 187 nM (active)
15 | Cc1cc(N2CCOCC2)cc2[nH]c(-c3c(NC[C@@H](O)c4cccc(Cl)c4)cc[nH]c3=O)nc12 | 52.6 nM (active)
16 | CCN1CCN(CC(=O)Nc2ccc(-c3cccc4c(=O)cc(N5CCOCC5)oc34)c3sc4ccccc4c23)CC1 | 187 nM (active)
17 | COc1ccc2c(c1)CC[C@@H](CN(C)CC(=O)O)[C@H]2c1ccccc1 | 5260 nM (active)
18 | Cn1cc(-c2[nH]c3cc(NC(=O)[C@H](N)C4CCCCC4)cc4c3c2C=NNC4=O)cn1 | 1320 nM (active)
19 | CC(C)c1cc(C(=O)N2Cc3ccc(CN4CCN(C)CC4)cc3C2)c(O)cc1O | 166 nM (active)
20 | Cc1cn2cc(C(=O)N(C)CCO)cc(N[C@@H]3CCOc4cccc(C)c43)c2n1 | inactive

Row | Structure (SMILES) | Potency
21 | CC(C)Nc1cc(C(F)(F)F)cc2nc(NC(=O)c3cccnc3)nn12 | inactive
22 | Cc1[nH]c2ccccc2c1CCNCc1ccc(C=CC(=O)NO)cc1 | 52.6 nM (active)
23 | CN[C@H]1CCc2cc(OC)c(OC)c(OC)c2-c2ccc(OC)c(=O)cc21 | 23.5 nM (active)
24 | CC(C)c1ccc(Cn2ccc3c4c(N)nc(NC5CC5)nc4ccc32)cc1 | 13200 nM (active)
25 | CC(C)c1ccccc1Cc1cc(C(=O)Nc2ccc(S(=O)(=O)c3ccccc3C(C)(C)C)cc2)c(O)c(O)c1O | 7430 nM (active)
26 | O=C(NCCCNc1nc(Nc2cccc(NC(=O)N3CCCC3)c2)ncc1I)c1cccs1 | 5900 nM (active)
27 | Cc1ccc(NC(=O)C2(c3ccc4c(c3)OC(F)(F)O4)CC2)nc1-c1cccc(C(=O)O)c1 | 235 nM (active)
28 | CC1COC2(CCN(c3nc(=O)c4cc(C(F)(F)F)cc([N+](=O)[O-])c4s3)CC2)O1 (stereo not given) | inactive
29 | O=C(CCCCCCNC(=O)c1cnc(N(c2ccccc2)c2ccccc2)nc1)NO | 5900 nM (active)
30 | O=C(O)C1(Cc2cccc(Nc3nccs3)n2)CCC(Oc2cccc(Cl)c2F)CC1 (stereo not given) | inactive
31 | COc1c(OCCCN2CCOCC2)ccc2c3n(c(=NC(=O)c4cnc(N)nc4)nc12)CCN3 | 12.9 nM (active)
32 | COC(=O)C1=C(C)NC(C)=C(C(=O)OCCN2CCN(C(c3ccccc3)c3ccccc3)CC2)C1c1cccc([N+](=O)[O-])c1 (stereo not given) | inactive
33 | CC[C@@]1(O)C(=O)OCc2c1cc1n(c2=O)Cc2cc3cc(O)ccc3nc2-1 | 296 nM (active)
34 | C[C@@H]1COC(Nc2ccc3ncnc(Nc4ccc(OCc5nccs5)c(Cl)c4)c3c2)=N1 | 3320 nM (active)
35 | CC1(C)CC(=O)c2c(C(F)(F)F)nn(-c3ccc(C(N)=O)c(NC4CCC(OC(=O)CN)CC4)c3)c2C1 (stereo not given) | 148 nM (active)
36 | Clc1ccc2ncc(-c3cccc(NC4CNC4)n3)n2c1 | 20900 nM (active)
37 | Cc1cccc(C=NNc2cc(N3CCOCC3)nc(OCCc3ccccn3)n2)c1 | 14800 nM (active)
38 | Nc1ncnc2c1c(-c1cccc(OCc3ccccc3)c1)cn2C1CC(CN2CCCC2)C1 (stereo not given) | 83.3 nM (active)
39 | NC1(Cc2ccc(Cl)cc2)CCN(c2ncnc3[nH]ccc23)CC1 | 935 nM (active)
40 | C=CC(=O)Nc1cc2c(Nc3ccc(F)c(Cl)c3)ncnc2cc1C#CC(C)(C)N1CCN(C)CC1 | 833 nM (active)

From PubChem BioAssay (NCATS)
